Data taken from PubChem BioAssay (NCATS).
“And” between values parts separate entries of the source, which are not always exact repeats. Equal entries are not always repeated. Results filed as inconclusive are left out. The source holds several records for some structures; these can differ, active in one and inactive in another. The source made the active and inactive calls. Calls come from the whole dose curve; as a rule, active = well fitted curve in the direction sought with a large enough effect; inconclusive = small, poorly fitted or top-dose-only effect, or another doubt; inactive = no such curve, though single readings can be large; an effect the other way counts as inactive or inconclusive.

Assay: Quantitative highthroughput screen to assess conditional lethalithy of SEM cells grown in RPMI1640 with unreated serum (RPMI+s) (AID 1963883); note: nearly all actives have a fitted effect of over 35% in size
Details: SEM B-ALL cells, CellTiter-Glo viability, 48 h; series mostly up to 45.8 µM
Method in brief: (§1)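 Each medium arm—HPLM with 10% dialyzed FBS, or RPMI1640 with 5 mM glucose and 10% untreated or dialyzed FBS—was screened against an 11-point, 3-fold compound titration for 48 h at 37 °C, with CellTiter-Glo luminescence as endpoint.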
Potency is the fitted concentration of half-maximal effect.

Compound | Potency
C=C(C)[C@H]1Cc2c(ccc3c2O[C@@H]2COc4cc(OC)c(OC)cc4[C@@H]2C3=O)O1 | 4.18 µM (active)
Cc1[nH]nc2ccc(-c3cncc(OC[C@@H](N)Cc4c[nH]c5ccccc45)c3)cc12 | 0.59 µM (active)
N[C@@H](Cc1ccc(N(CCCl)CCCl)cc1)C(=O)O | 2.64 µM (active)

Assay: Quantitative highthroughput screen to assess conditional lethalithy of SEM cells grown in RPMI1640 with dialyzed fetal bovine serum (RPMI+ds) (AID 1963884); note: nearly all actives have a fitted effect of over 35% in size;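 for viability: 100% = DMSO control wells and 0% = empty wells without cells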
Details: SEM B-ALL cells, RPMI+dialyzed FBS, CellTiter-Glo viability, 48 h; series mostly up to 45.8 µM
Method in brief: as §1

Compound | Potency
O=P1(NCCCl)OCCCN1CCCl (stereo not drawn) | 20.9 µM (active)
NCC1(CC(=O)O)CCCCC1 | inactive
CCNC(=O)C[C@@H]1N=C(c2ccc(Cl)cc2)c2cc(OC)ccc2-n2c(C)nnc21 | 1.05 µM (active)
Cc1ncc(OC[C@@]2(c3cccc(F)c3)C[C@H]2C(=O)Nc2ccc(F)cn2)c(C)n1 | inactive

Assay: Cellular viability qHTS for adrenocortical cancer (ACC) cell line SW-13 (AID 1963989); note: nearly all actives have a fitted effect of over 65% in size;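 for activity (max response): cells grown in serum-free medium with ITS supplement; % is set by controls: 0 for no effect and ±100 for the full control effect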
Details: SW-13 ACC cells viability, CellTiter-Glo, 48 h; activity (max response): stronger effect = lower value
Method in brief: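 Luminescent ATP read-out (CellTiter-Glo, 20 min at room temperature) measured metabolically competent SW-13 cells after 48 h compound treatment. Final concentrations spanned up to 46 uM; bortezomib served as positive control.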

Compound | Potency | activity (max response)
C=C(C)[C@H]1Cc2c(ccc3c2O[C@@H]2COc4cc(OC)c(OC)cc4[C@@H]2C3=O)O1 | 0.0116 µM (active) | –
Cc1[nH]nc2ccc(-c3cncc(OC[C@@H](N)Cc4c[nH]c5ccccc45)c3)cc12 | 0.708 µM (active) | –
N[C@@H](Cc1ccc(N(CCCl)CCCl)cc1)C(=O)O | – | -19.4% (inactive)
CC(C)(C)c1cc(C=C(C#N)C#N)cc(Br)c1O | – | 9.19% (inactive)
O=P1(NCCCl)OCCCN1CCCl (stereo not drawn) | – | 17.4% (inactive) and 1.23% (inactive)
CN1C(=O)COc2c(C(=O)NC3CN4CCC3CC4)cc(Cl)cc21 (stereo not drawn) | – | 0.49% (inactive) and -6.93% (inactive)
CC[C@@H](C(N)=O)N1CCCC1=O | – | -2.57% (inactive)
NCC1(CC(=O)O)CCCCC1 | – | 12.5% (inactive) and -5.41% (inactive)
CCNC(=O)C[C@@H]1N=C(c2ccc(Cl)cc2)c2cc(OC)ccc2-n2c(C)nnc21 | – | -15.2% (inactive)
Cc1ncc(OC[C@@]2(c3cccc(F)c3)C[C@H]2C(=O)Nc2ccc(F)cn2)c(C)n1 | – | 7.8% (inactive)
CN1CCN(c2ccc([N+](=O)[O-])c3no[n+]([O-])c23)CC1 | – | 1.98% (inactive)
CC(C)c1cccc(C(C)C)c1O | – | 18.8% (inactive) and -6.92% (inactive)
COC(=O)[C@@H](N)CCCN=C(N)N[N+](=O)[O-] | – | 6.1% (inactive)
CN[C@@H]1Cc2cccc3[nH]c(=O)n(c23)C1 | – | -9.99% (inactive)
O=C(N[C@H]1CN2CCC1CC2)c1ccc(Cl)cc1 | – | 3.8% (inactive)

Assay: Cellular viability qHTS for adrenocortical cancer (ACC) cell line NCI-H295R (AID 1963990); note: nearly all actives have a fitted effect of over 60% in size
Details: CellTiter-Glo ATP luminescence, 48 h; series mostly up to 46.1 µM
Method in brief: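 IC50 and maximal efficacy derive from four-parameter logistic modelling of titration curves, with reads scaled between DMSO-only wells (0%) and doxorubicin hydrochloride (100% inhibition). Compounds spanned up to 46 uM over 48 h.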

Compound | Potency
C=C(C)[C@H]1Cc2c(ccc3c2O[C@@H]2COc4cc(OC)c(OC)cc4[C@@H]2C3=O)O1 | 0.103 µM (active)
Cc1[nH]nc2ccc(-c3cncc(OC[C@@H](N)Cc4c[nH]c5ccccc45)c3)cc12 | 2.24 µM (active)
CC(C)(C)c1cc(C=C(C#N)C#N)cc(Br)c1O | inactive
O=P1(NCCCl)OCCCN1CCCl (stereo not drawn) | inactive
CCOc1ccccc1-n1c(C(C)N2CCN(C(=O)COc3ccc(Cl)cc3)CC2)nc2ccccc2c1=O (stereo not drawn) | 0.891 µM (active)
CN1C(=O)COc2c(C(=O)NC3CN4CCC3CC4)cc(Cl)cc21 (stereo not drawn) | inactive
CC(NC(C)(C)C)C(=O)c1cccc(Cl)c1 (stereo not drawn) | inactive
CC[C@@H](C(N)=O)N1CCCC1=O | inactive
NCC1(CC(=O)O)CCCCC1 | inactive
CCNC(=O)C[C@@H]1N=C(c2ccc(Cl)cc2)c2cc(OC)ccc2-n2c(C)nnc21 | inactive
Cc1ncc(OC[C@@]2(c3cccc(F)c3)C[C@H]2C(=O)Nc2ccc(F)cn2)c(C)n1 | inactive
CC(C)c1cccc(C(C)C)c1O | inactive and 23.1 µM (active)
COC(=O)[C@@H](N)CCCN=C(N)N[N+](=O)[O-] | inactive
CN[C@@H]1Cc2cccc3[nH]c(=O)n(c23)C1 | inactive
O=C(N[C@H]1CN2CCC1CC2)c1ccc(Cl)cc1 | inactive
COc1ccc(C(=O)c2c(C)n(CCN3CCOCC3)c3ccccc23)cc1 | 14.6 µM (active)
